# What was measured:
# Conditions in all cases: concentration: 1 μM, replicates: in singlicate; n = 1
# BLK = test system: BLK
# BMPR1A = test system: BMPR1A
# BMPR1B = test system: BMPR1B
# BMPR2 = test system: BMPR2
# BMX = test system: BMX
# BRAF = test system: BRAF
# BRK = test system: T1, BRK
# T1 construct: gene PTK6
# BRSK1 = test system: BRSK1
# BRSK2 = test system: BRSK2
# BTK = test system: BTK
# BUB1 = test system: BUB1
# CAMK1B = test system: CAMK1B
# CAMK1D = test system: CAMK1D
# CAMK1G = test system: CAMK1G
# CAMK1 = test system: CAMK1
# CAMK2A = test system: CAMK2A
# CAMK2B = test system: CAMK2B
# CAMK2D = test system: CAMK2D
# CAMK2G = test system: CAMK2G
# CAMK4 = test system: CAMK4
# 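Also: KINOMEscan kinase panel screen.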
Compound,%Inh (BLK) [%],%Inh (BMPR1A) [%],%Inh (BMPR1B) [%],%Inh (BMPR2) [%],%Inh (BMX) [%],%Inh (BRAF) [%],%Inh (BRK) [%],%Inh (BRSK1) [%],%Inh (BRSK2) [%],%Inh (BTK) [%],%Inh (BUB1) [%],%Inh (CAMK1B) [%],%Inh (CAMK1D) [%],%Inh (CAMK1G) [%],%Inh (CAMK1) [%],%Inh (CAMK2A) [%],%Inh (CAMK2B) [%],%Inh (CAMK2D) [%],%Inh (CAMK2G) [%],%Inh (CAMK4) [%]
O=c1cc(N2CCOCC2)nc2n(Cc3cccc(F)c3)ccn12 [GSK2297430],32,0,0,0,12,6,23,0,0,0,0,4,15,0,4,0,0,0,13,11
COc1cc2c(cc1OCCN1CCN(C)CC1)ncc1c3ccc(C#N)cc3[nH]c21,4,0,0,0,0,0,23,4,0,0,100,19,44,16,0,93.5,70,92.6,86,0
Cl.Oc1cccc(Nc2ccnc3cc(-c4ccncc4)ccc23)c1 [GW494601],99.1,84,99.9,30,28,76,90,14,4,46,81,5,5,0,35,0,0,6,29,0
CCc1nc(-c2cccc(C)c2)c(-c2ccnc(NCc3ccccc3)c2)s1,0,0,0,9,0,38,0,2,0,0,18,0,6,9,40,11,0,0,10,0
Cc1ccc(NC(=O)c2ccnc(N3CCN(C)CC3)c2)cc1-c1ccc(C(=O)NCC2CC2)cc1 [GW775604],0,0,0,0,0,0,0,0,0,0,0,0,0,0,0,0,0,0,0,0
CC(C)(C)n1cnc2c(N)ncnc21 [SKF-97359],0,0,0,36,0,0,0,0,3,19,52,63,1,0,0,0,0,0,0,0
O=c1cc(N2CCOCC2)nc2n(Cc3cccc(C(F)(F)F)c3)ccn12 [GSK2297543],16,0,0,0,20,0,2,0,7,0,13,36,6,0,4,0,0,0,4,0
Cc1c2ccc(N(C)c3ccnc(Nc4cccc(S(N)(=O)=O)c4)n3)cc2nn1Cc1ccccc1.Cl.Cl [GW787226],82,3,0,1,6,95.8,89,0,0,0,0,0,0,11,2,0,0,0,0,16
